Only some compounds are listed: those with a hit (about 2.2% of all), similar ones and a draw of the others.
ATXN viability: Viability Counterscreen for Primary qHTS for Inhibitors of ATXN expression | 400,000 compounds, 0.49% hits | S2 cells (HEK-293 line with an ATXN2-luciferase reporter) viability, CellTiter-Fluor protease fluorescence, 24 h | Potency, µM (series often up to 56.7 µM), hits mostly cytotoxic; note: potency is the fitted concentration of half-maximal effect; nearly all actives have a fitted effect of over 40% in size
LDHA block: qHTS assay for inhibitors of human lactate dehydrogenase; AID 1347041, 2019; purified LDHA, NADH/diaphorase-resazurin fluorescence; hits give low values; activity change, % (values are at about 110 or 230 µM); 480,000 compounds, 0.15% hits; in the data active = activity change below about -30%; inconclusive = mostly about -25% to -30%;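 note: plate controls were DMSO wells for no effect and wells without enzyme for full effect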
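Resorufin fluorescence (ex540/em590), read at 0 and 20 min after diaphorase/resazurin addition, reports the NADH left after a 5 min room-temperature reaction of 2 nM human LDH5 with 0.06 mM NADH and 0.2 mM pyruvate.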
TGFb SMAD3 inh: qHTS for Inhibitors of TGF-b; HepG2 CAGA-GFP TGF-b/SMAD3 reporter, GFP fluorescence, 18 h; TGF-beta stimulated, 500 pg/mL final; Potency, µM (series often up to 46.1 µM), for the others: at the top dose activity, negative = inhibition, most hits filed as inhibitors; 410,000 compounds, 1.2% hits; note: potency is the fitted concentration of half-maximal effect; % is set by controls: 0 for no effect and ±100 for the full control effect; nearly all actives have a fitted effect of over 65% in size
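Cell-based qHTS in HEPG2 carrying a CAGA-GFP Smad reporter; compounds added before 500 pg/mL final TGF-beta, 18 h incubation at 37 degrees C, GFP fluorescence quantified per cell by imaging cytometry.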
mIDH1 inhibitor: qHTS for Inhibitors of mutant isocitrate dehydrogenase 1 (IDH1): qHTS; 390,000 compounds, 0.093% hits; Potency, µM (titrated, usually from 76.6 µM), without a hit: top-dose activity change, negative = inhibition, actives largely listed as inhibitors; IDH1-R132H enzyme, NADPH consumption, diaphorase/resazurin fluorescence; note: potency is the fitted concentration of half-maximal effect; % is set by controls: 0 for no effect and ±100 for the full control effect; nearly all actives have a fitted effect of over 65% in size
Target sequence (O75874 whole entry R132H, stated change not applied): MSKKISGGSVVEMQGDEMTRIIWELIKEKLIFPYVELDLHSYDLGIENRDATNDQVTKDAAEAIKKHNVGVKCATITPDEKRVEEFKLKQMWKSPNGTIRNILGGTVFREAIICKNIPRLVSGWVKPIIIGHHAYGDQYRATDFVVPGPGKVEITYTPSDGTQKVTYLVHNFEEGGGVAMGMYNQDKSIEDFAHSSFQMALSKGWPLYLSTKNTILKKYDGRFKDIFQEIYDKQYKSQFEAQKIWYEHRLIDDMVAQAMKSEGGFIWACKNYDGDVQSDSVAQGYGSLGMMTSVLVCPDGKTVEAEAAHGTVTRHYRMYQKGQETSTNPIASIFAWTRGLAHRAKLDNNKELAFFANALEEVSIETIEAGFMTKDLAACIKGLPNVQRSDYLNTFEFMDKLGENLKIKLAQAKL
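IDH1-R132H (0.5 ug/mL) preincubated 30 min with compound, then NADPH (0.016 mM) and alpha-KG (2 mM) added; 80 min at RT, pH 7.5. Remaining NADPH coupled via diaphorase/resazurin to fluorescence (540/590 nm); concentration-response curves normalized to no-enzyme control.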
ATXN2 expr inh: Primary qHTS for Inhibitors of ATXN expression | HEK-293 ATXN2-luciferase reporter, luminescence, 24 h | Potency, µM (titrated, usually from 57 µM), inactives show at the highest dose activity change, negative = inhibition, actives largely listed as inhibitors | 360,000 compounds, 0.72% hits | AID 1745845, 2022; note: potency is the fitted concentration of half-maximal effect; % is set by controls: 0 for no effect and ±100 for the full control effect; nearly all actives have a fitted effect of over 55% in size
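qHTS (up to 57 uM final) was run with 24 h compound exposure of reporter cells at 37 °C. Each well was multiplexed: SteadyGlo luminescence measured ATXN2-luciferase expression after a fluorogenic Gly-Phe-AFC viability readout (25 uM final).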
HepG2 viability: qHTS for Inhibitors of TGF-b: Cytotox Counterscreen; HepG2 CAGA-GFP viability, ATP luminescence, 18 h; Potency, µM (top dose mostly 46.1 µM), inactives show top-dose activity change, negative = cytotoxicity, most hits filed as cytotoxic; 410,000 compounds, 0.76% hits; note: potency is the fitted concentration of half-maximal effect
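CellTiter-Glo luminescence gave cytotoxicity after 18 hours at 37 degrees C. The cells were HepG2 CAGA-GFP in 1% FBS DMEM, stimulated with 500 pg/mL TGF-beta after compound addition. %Activity was normalised to no-cell wells (complete cell-killing) and DMSO (no toxicity), and curves were fitted and classified.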
An asterisk follows results filed as active; i = inactive; ? = inconclusive; . = no result shown; ! = a repeat was not active. Unless noted, calls come from the whole dose curve; as a rule, active = well fitted curve in the direction sought with a large enough effect; inconclusive = small, poorly fitted or top-dose-only effect, or another doubt; inactive = no such curve, though single readings can be large; an effect the other way counts as inactive or inconclusive.

SMILES	ATXN viability	LDHA block	TGFb SMAD3 inh	mIDH1 inhibitor	ATXN2 expr inh	HepG2 viability
CCOC(=O)N1CC=C2C(C#N)=C(N)C(C#N)(C#N)[C@H](c3ccc(OCC)c(OCC)c3)[C@H]2C1	i	-1.2	-31.3%	-9.2%	-18.6%	-16.2%
NC1(Cc2ccc(Cl)cc2)CCN(c2ncnc3[nH]ccc23)CC1	.	.	.	.	27.3µM*	.
O=C(Nc1ncc([N+](=O)[O-])s1)c1cccs1	?	-4.3	?	4.6%	6.0%	12.6µM*!
C[C@H](CO)N1C[C@H](C)[C@@H](CN(C)C(=O)Nc2ccc(C(F)(F)F)cc2)Oc2c(NC(=O)Nc3ccc(C(F)(F)F)cc3)cccc2C1=O	15.8µM*	8.2	14.1µM*	9.8%	?	-114.0%
C=CC(=O)Nc1sc2c(c1C(N)=O)CCCC2	?	-0.5	15.8µM*	16.1%	?	-52.9%
COc1ccccc1NC(=O)N(c1c(N)n(Cc2ccccc2)c(=O)[nH]c1=O)C1CCCC1	?	-14.9	1.1%	0.7%	0.9%	-1.8%
O=C(N/N=C/c1cc(Br)c(Br)o1)c1cc2ccccc2o1	i	-43.6*	-16.1%	-4.7%	-8.9%	-38.0%
Cc1ccc(C)c(-n2c(C)nc3c(cnn3-c3ccc(F)cc3)c2=O)c1	.	8.7	.	.	.	.
CCCCn1c(=N)n(CC(O)COc2ccc(C)cc2)c2ccccc21 (centres undefined)	.	0.0	?	2.0%	.	12.6µM*
CCN1C(=O)c2ccccc2Sc2ccc(NC(=O)Nc3ccc(C(C)=O)cc3)cc21	.	2.2	?	-0.9%	.	-22.5%
O=C(CCS(=O)(=O)c1ccccc1)N(CCCN1CCOCC1)c1nc2ccc(F)cc2s1	.	-3.8	?	9.1%	?	12.6µM*
Cc1ccc(O)c(NC(=O)c2cccc(S(=O)(=O)N3CCCCC3)c2)c1	i	2.9	32.9%	3.0%	5.4%	-5.6%
Cc1ccc(S(=O)(=O)Nc2nc3ccccc3nc2Nc2cccc(S(=O)(=O)N3CCCC3)c2)cc1	?	-3.2	42.5%	-1.8%	?	-42.5%
O=C(CN1CCCC1)Nc1ccccc1C(=O)c1ccccc1	i	-8.0	0.4%	-1.8%	.	-8.3%
O=[N+]([O-])c1c(Nc2ccccc2O)cc(Cl)c2nonc12	12.6µM*	0.6	3.98µM*	0.0%	12.6µM*	10µM*
Cc1ccc(N(C)C(=O)Cn2nc(Cc3ccncc3)c3ccccc3c2=O)cc1C	.	-2.2	?	0.0%	.	-30.9%
O=C(Cn1cc(/C=C\[N+](=O)[O-])c2ccccc21)Nc1ccccc1	.	-2.2	8.91µM*	3.8%	?	11.2µM*
CC(C)(C)n1[nH]c2c3c(ccc2c1=O)C(=O)c1ccccc1C3=O	?	15.5	10µM*	5.0%	-21.4%	6.31µM*
COc1cc(/C=N\Nc2nc3ccccc3[nH]2)cc(OC)c1OC	i	-7.6	?	1.7%	3.6%	-38.4%
Cc1ccc(NC(=O)c2c(NC(=O)C(F)(F)F)sc3c2CCCCC3)cc1	.	-11.9	1.12µM*	-12.6%	.	-59.9%
O=C(CC1SC(c2cc3ccccc3oc2=O)=NC1=O)Nc1ccc2ccccc2c1 (centres undefined)	.	34.3	.	.	.	.
Cc1ccc(S(=O)(=O)N(C)C)cc1NC(=S)NC(C)CCCC(C)C (centres undefined)	i	0.5	17.8µM*	1.8%	-17.8%	-34.0%
COc1ccc(NC(=O)CSc2nc3c(oc4ccccc43)c(=O)n2-c2ccccc2)cc1OC	17.8µM*	-6.7	-2.0%	-3.2%	-1.8%	2.6%
COc1cc(OC)c2ccc(=O)oc2c1C(CCN1CCCC(C)C1)c1ccc2c(c1)OCO2 (centres undefined)	28.2µM*	0.8	?	5.9%	-21.3%	-46.0%
COc1ccc(COC(=O)c2cc(S(=O)(=O)N3CCCCC3)ccc2N2CCOCC2)cc1	i	-0.7	-0.2%	3.8%	0.1%	-0.7%
SMILES	ATXN viability	LDHA block	TGFb SMAD3 inh	mIDH1 inhibitor	ATXN2 expr inh	HepG2 viability
COC(=O)CSc1nc(NC#N)nc(NC(C)C)n1	i	-3.5	-5.4%	3.6%	-6.5%	-0.7%
Nc1ccc2cc3ccc(N)cc3nc2c1	?	.	.	.	2.51µM*	.
CC(C)CS(=O)(=O)c1oc(-c2ccc(F)cc2)nc1S(=O)(=O)c1ccccc1	.	-3.6	3.16µM*	0.3%	.	7.08µM*
O=c1/c(=C/c2ccccn2)sc2nc3ccccc3n12	i	3.1	-11.8%	0.0%	-35.2%	-16.1%
CCc1nc(Nc2ccccc2)c2nnn(Cc3ccccc3)c2n1	i	1.6	?	5.0%	-14.8%	-30.4%
C=CC[C@@H](CC(=O)N(CCO)Cc1ccccc1)C(=O)N[C@@H](COC(=O)[C@@H](CC=C)CC(=O)OC(C)(C)C)Cc1c[nH]c2ccccc12	20µM*	0.8	?	8.7%	35.5µM*	-37.5%
Cc1cccc2sc(N(CCCN(C)C)C(=O)c3ccco3)nc12	i	-2.4	0.0%	2.9%	?	0.4%
O=C(N/N=C/c1ccc(Cl)cc1Cl)c1ccc2nc[nH]c2c1	i	-15.1	-26.2%	5.6%	.	-25.2%
COc1cc(C(=O)OCc2cccc(C(F)(F)F)c2)ccc1OCc1ccc(Cl)cc1Cl	.	-3.7	.	.	.	.
COc1ccc(S(=O)(=O)N2CCOC2CNC(=O)C(=O)NCC(C)C)cc1 (centres undefined)	i	-7.4	6.2%	-2.1%	6.0%	8.1%
CN(Cc1ccco1)S(=O)(=O)c1cc(F)ccc1CN1C(=O)c2cccnc2C1=O	i	1.1	-6.1%	-0.8%	.	16.3%
COC(=O)COc1ccc(-c2nnc(Nc3ccc(O)cc3)c3ccccc23)cc1	?	1.7	?	10.7%	?	11.2µM*
O=C1Nc2ccc(Br)cc2/C1=C/C(=O)c1ccc2c(c1)OCO2	20µM*	-13.2	?	?	.	-110.5%
CCOc1ccccc1N1CCN(C(=S)NCc2ccco2)CC1	i	-7.6	-28.8%	-3.4%	0.0%	-20.4%
COc1ccccc1CNc1nc(Nc2cccc(-c3cnco3)c2)c2sccc2n1	20µM*	-9.9	?	.	0.0%	-71.6%
COc1cc(-c2noc(C)c2C#CCO)cc(OC)c1OC	i	0.2	12.0%	2.3%	-1.9%	-16.5%
COc1ccccc1CNc1nc(NCC2CC2)nc2ccsc12	.	2.0	12.6µM*	.	?	10µM*
CC(C)[C@H](N)C(=O)N[C@H]1CCC2C3CC=C4C[C@@H](O)CC[C@]4(C)C3CC[C@@]21C (some centres undefined)	?	-7.9	?	-8.3%	.	20µM*
COc1ccc(NC(=O)C2CCCN(c3nnc(C)c4c(C)n(-c5ccccc5)nc34)C2)cc1Cl (centres undefined)	11.2µM*	0.7	15.8µM*	-4.1%	12.6µM*	17.8µM*
COc1ccccc1NC(=O)CN1CCN(CC(=O)Nc2ccc(F)c(F)c2)CC1	i	-5.1	6.31µM*	26.5%	5.8%	-53.5%

High-throughput results from PubChem.
